The subject of test [1] is Sodium/Iodide Symporter (NIS), SLC5A5 (gene 6528). The test is described as follows: CPHEA_Stoker_NIS_Inhibition_RAIU: CPHEA's Radioactive Iodide Uptake (RAIU) Assay for Sodium/Iodide Symporter (NIS) Inhibition, Stoker and Laws Labs (AID 2283841). A digest of the protocol: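 hNIS-HEK293T-EPA cells incubated 2 h at room temperature with compound (0.001–100 uM, 0.5% DMSO) and 329 pM final 125I in HBSS/10 mM HEPES, pH 7.4. Intracellular 125I counted; normalised to DMSO maximal uptake, triplicate, three biological replicates.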

A short description of test [2]: ATG_XTT_Cytotoxicity_XSP2: Cytotoxicity Assessment in the Attagene TRANS-FACTORIAL Multi-Species (XSP2) HepG2 Assay (AID 2283837). The essentials: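 XTT-based cell number read-out in human HepG2 liver cells carrying transfected reporter units, measured 24 h after chemical dosing. Activity is signal loss versus DMSO baseline.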
For test [3], the target named is human Thyroid hormone Receptor alpha (TRa), THRA (gene 7067) (UniProt P10827). The test is described as follows: ATG_hTRa_XSP2: Attagene TRANS-FACTORIAL Multi-Species (XSP2) HepG2 Assay for human Thyroid hormone Receptor alpha (TRa) (AID 2283838). The essentials:
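Gain-of-signal in reporter mRNA, relative to DMSO, after 24 h dosing of transfected HepG2; quantitation by RT-PCR fragment analysis on capillary electrophoresis.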

Test [4] deals with frog Thyroid hormone Receptor alpha (TRa), thra-a (gene 397942) (UniProt P15204). As to the kind of experiment: ATG_frTRa_XSP2: Attagene TRANS-FACTORIAL Multi-Species (XSP2) HepG2 Assay for frog Thyroid hormone Receptor alpha (TRa) (AID 2283839).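 For AC50: AC50 reflects induction of frog TRa-driven reporter mRNA above DMSO baseline.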 Here is the method: ATG_XSP2_multi-species_TRANS is a cell-based, multiplexed assay created by modifying the existing Attagene TRANS-FACTORIAL system to include a panel of nuclear receptors from some or all the following species: human (Homo sapiens), mouse (Mus musculus), frog (Xenopus laevis), zebrafish (Danio rerio), chicken (Gallus gallus), and turtle (Chrysemys picta). The ECOTOX-FACTORIAL format uses HepG2, a human liver cell line, with measurements taken at 24 hours after chemical dosing in a 24-well plate. Xsp2 included 3 nM 6-alpha-fluorotestosterone and 1.5 nM norgestrel to stimulate the androgen receptor.ATG_frTRa_XSP2 is one of 29 assay components measured or calculated from the ATG_XSP2_multi-species_TRANS assay. It is designed to make measurements of mRNA induction, a form of inducible reporter, as detected with fluorescence intensity signals by Reverse transcription polymerase chain reaction (RT-PCR) and Capillary electrophoresis technology.The assay endpoint ATG_frTRa_XSP2 was analyzed in the positive analysis fitting direction relative to DMSO as the negative control and baseline of activity. Using a type of inducible reporter, measures of mRNA for gain-of-signal activity can be used to understand the reporter gene at the transcription factor-level as they relate to the gene TR. Furthermore, this assay endpoint can be referred to as a primary readout, because this assay has produced multiple assay endpoints where this one serves a reporter gene function. To generalize the intended target to other relatable targets, this assay endpoint is annotated to the nuclear receptor intended target family, where the subfamily is non-steroidal.
Human liver HepG2 cells are transiently transfected with multiple reporter transcription units (MRTUs) in 6-well plates using FuGene 6 reagent (Roche; 3 ml FuGene/1 mg DNA). The MRTU constructs are regulated by a cis-regulating element (promoter). […] A major difference between the CIS and TRANS system is that in CIS activities of endogenous TFs are measured, whereas the TRANS assay evaluates changes in activities of exogenous, chimeric NR-Gal4 proteins. […] At the end of 24 hour incubation, total RNA was isolated using TriZol reagent (Invitrogen). The isolated RNA is then reverse-transcribed using oligo(dT) primer and Mo-MLV reverse transcriptase (Invitrogen) with DNAse I (Ambion) treatment for 30 min. The one-tenth of the produced cDNA was amplified by PCR using Taq DNA polymerase (Invitrogen) and two reporter sequence-specific primers. The PCR products were fluorescently labeled by primer extension with 6-arboxyfluorescein (6-FAM) 5'-labeled reporter sequence-specific primer (2 min at 95 C, 20 s at 68 C and 10 min at 72 C) and these products were digested with 5U of HpaI (New England Biolabs) for 2h at 37 C. The fragments were purified using Qiaquick PCR columns (Qiagen), analyzed on an ABI 3130xL genetic analyzer (Applied Biosystems) with peak positions identified by using a set of X-rhodamine (ROX)-labeled MapMarker1000 molecular weight standards (BioVentures). The raw capillary electrophoresis data was processed using Attagraph software (Attagene).

Test [5] addresses human Thyroid hormone Receptor beta (TRb), THRB (gene 7068) (UniProt P10828). The test is described as follows: ATG_hTRb_XSP2: Attagene TRANS-FACTORIAL Multi-Species (XSP2) HepG2 Assay for human Thyroid hormone Receptor beta (TRb) (AID 2283840).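 Note: actives raise reporter mRNA so potency reflects agonist-like gain of signal.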 A digest of the protocol: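 In this cell-based multiplex, HepG2 liver cells carrying transfected GAL4-UAS reporter constructs are exposed to chemical for 24 hours, then reporter transcripts are measured by RT-PCR with capillary electrophoresis, scored as gain of signal against DMSO.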

A short description of test [6]: CEETOX_H295R_OHPREG_noMTC: CeeTox H295R High-throughput Steroidogenesis Assay for OH-Pregnenolone (OHPREG), maximum tolerated concentration (MTC) filtered results only (AID 2283912; active = hit-call score of the fitted dose curve at least 0.9, where 1 is the maximum; inactive = score below 0.9). The conditions noted are these: actives raise or lower the signal. Here is the method:
CEETOX_H295R is a cell-based, multiplexed-readout assay that uses H295R, a human adrenal gland cell line, with measurements taken at 48 hours after chemical dosing in a 96-well plate.CEETOX_H295R_OHPREG_noMTC is one of 12 assay component(s) measured or calculated from the CEETOX_H295R assay (11 hormones and 1 viability assay). It is designed to make measurements of hormone induction, a form of inducible reporter, as detected with absorbance signals by HPLC-MS-MS technology. The concentrations for these components have not been pre-filtered for the maximum tolerated concentration (MTC) based on the MTT assay (_noMTC).Data from the assay component CEETOX_H295R_OHPREG_noMTC was analyzed into 1 assay endpoint. This assay endpoint, CEETOX_H295R_OHPREG_noMTC, was analyzed with bidirectional fitting relative to DMSO as the negative control and baseline of activity. Using a type of inducible reporter, gain or loss-of-signal activity using HPLC-MS-MS was used to understand synthesis of 17alpha-hydroxypregnenolone in H295R cell line at 48hr of chemical exposure, without filtering concentrations for maximum tolerated concentration (MTC). To generalize the intended target to other relatable targets, this assay endpoint is annotated to the steroid hormone intended target family, where the subfamily is progestagens.
Cell culture and media preparation procedures were conducted in accordance with OECD Test No. 456 guidelines, with minor modifications. H295R cells (ATCC CRL-2128) were expanded for 5 passages and frozen in batches in liquid nitrogen. Prior to the steroidogenesis assay, H295R cells were thawed and passed at least 4 times. The maximum passage was 10. Cells were maintained in a 1:1 mixture of DMEM/F12 supplemented with 5ml/L ITS+ Premix (BD Bioscience) and 12.5 ml/L Nu-Serum (BD Bioscience). After seeding cells into 96-well plates at 50-60% confluency, cells were allowed to adhere overnight. Prior to chemical testing, culture medium was replaced with 175 uL medium containing 10 uM forskolin to stimulate steroidogenesis for 48 hours. Following prestimulation, forskolin medium was replaced with medium containing test chemical solubilized in DMSO (ensuring a final concentration of 0.1% DMSO). […] For steroid quantification, media samples were shipped to OpAns, LLC (Durham, NC) on dry ice, and samples were thawed to room temperature prior to liquid-liquid extraction. […] Steroid hormones were separated by HPLC, eluted using a reverse phase C18 gradient with electrospray positive ionization, followed by quantification by tandem mass spectrometry (MS/MS). Data were acquired on a MassHunter Workstation Acquisition version B03.01 (Agilent Technologies, Inc.) and processed using MassHunter Quantitative Analysis for QQQ. Accuracy was determined for each hormone analyte from 3 standards to determine upper and lower limits of quantification (ULOQ and LLOQ, respectively) using a 7-point standard curve. Precision and accuracy of the extraction and quantification methods were calculated as the percent relative standard deviation (%RSD) of the spiked standards and percent spiked standard recovered, respectively. The goal was to achieve 100% accuracy (i.e., recover all spiked-in standard at quantification with minimal loss during run time) and good precision (i.e., have %RSD <15% to ensure reproducibility). Test medium was removed following chemical exposure, and cell viability was evaluated in the same wells by MTT. […]

The nature of test [7]: CEETOX_H295R_OHPROG_noMTC: CeeTox H295R High-throughput Steroidogenesis Assay for OH-Progesterone (OHPROG), maximum tolerated concentration (MTC) filtered results only (AID 2283914; active = hit-call score of the fitted dose curve at least 0.9, where 1 is the maximum; inactive = score below 0.9). The conditions noted are these: actives raise or lower the signal. The essentials: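 Medium hormone measured by reverse-phase C18 HPLC with positive electrospray MS/MS after MTBE liquid-liquid extraction. Cells had 48 h forskolin (10 uM) prestimulation, then 48 h chemical dosing. Gain or loss of signal fitted relative to DMSO baseline.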

Test [8] in a line: CEETOX_H295R_11DCORT_noMTC: CeeTox H295R High-throughput Steroidogenesis Assay for 11-Deoxycortisol (11DCORT), maximum tolerated concentration (MTC) filtered results only (AID 2283911; active = hit-call score of the fitted dose curve at least 0.9, where 1 is the maximum; inactive = score below 0.9). The conditions noted are these: actives raise or lower the signal. A digest of the protocol: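 Readout is 11-deoxycortisol in culture medium by reverse-phase HPLC with MS/MS, after 48 h chemical treatment of forskolin-primed H295R cells. Values are relative to DMSO and unfiltered for cytotoxicity.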

Test [9] can be described thus: CEETOX_H295R_CORTISOL_noMTC: CeeTox H295R High-throughput Steroidogenesis Assay for Cortisol, maximum tolerated concentration (MTC) filtered results only (AID 2283916; active = hit-call score of the fitted dose curve at least 0.9, where 1 is the maximum; inactive = score below 0.9). The conditions noted are these: actives raise or lower the signal. A digest of the protocol: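 H295R human adrenal cells prestimulated 48 h with 10 uM forskolin, then exposed 48 h to chemical in 0.1% DMSO; cortisol in medium quantified by HPLC-MS/MS; bidirectional fit vs DMSO baseline, concentrations not MTT-filtered for MTC.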

We go through 16 compounds from PubChem BioAssay (EPA / NIEHS).

Molecules are shown by their SMILES. Records with an inconclusive call do not appear. More than one record can exist for a structure, and the calls need not agree. Active and inactive are the calls of the source. Rule for the calls, unless noted: active = hit-call score of the fitted dose curve at least 0.9, where 1 is the maximum; inconclusive = response in the unintended direction; inactive = score below 0.9.

Chain of human Thyroid hormone Receptor alpha (TRa), THRA (gene 7067) (P10827 whole entry, looked up, the tested form may be a part): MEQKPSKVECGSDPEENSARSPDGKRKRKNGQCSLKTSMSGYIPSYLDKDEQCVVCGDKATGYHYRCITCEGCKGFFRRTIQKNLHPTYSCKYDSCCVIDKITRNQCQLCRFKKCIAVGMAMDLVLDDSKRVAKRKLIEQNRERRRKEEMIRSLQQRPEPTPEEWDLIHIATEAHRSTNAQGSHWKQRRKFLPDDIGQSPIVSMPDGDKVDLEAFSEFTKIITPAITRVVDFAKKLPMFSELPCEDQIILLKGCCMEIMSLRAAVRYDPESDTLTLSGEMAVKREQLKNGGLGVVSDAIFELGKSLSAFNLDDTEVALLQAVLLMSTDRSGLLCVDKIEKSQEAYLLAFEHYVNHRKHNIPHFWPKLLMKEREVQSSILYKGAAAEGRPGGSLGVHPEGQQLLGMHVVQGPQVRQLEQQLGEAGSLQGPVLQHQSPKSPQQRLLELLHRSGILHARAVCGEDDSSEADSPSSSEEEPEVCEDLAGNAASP
Chain of frog Thyroid hormone Receptor alpha (TRa), thra-a (gene 397942) (P15204 whole entry, looked up): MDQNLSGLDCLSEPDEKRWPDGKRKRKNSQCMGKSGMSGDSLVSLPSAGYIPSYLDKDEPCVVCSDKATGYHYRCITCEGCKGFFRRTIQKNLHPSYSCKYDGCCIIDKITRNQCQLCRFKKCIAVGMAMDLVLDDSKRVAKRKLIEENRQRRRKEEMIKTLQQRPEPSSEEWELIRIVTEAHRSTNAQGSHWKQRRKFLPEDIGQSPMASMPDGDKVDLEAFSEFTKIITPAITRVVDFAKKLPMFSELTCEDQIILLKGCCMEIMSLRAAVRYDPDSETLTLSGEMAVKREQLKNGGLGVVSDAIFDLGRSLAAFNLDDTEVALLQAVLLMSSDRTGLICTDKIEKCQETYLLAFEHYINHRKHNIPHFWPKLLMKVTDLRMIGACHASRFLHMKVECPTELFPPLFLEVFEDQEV
Chain of human Thyroid hormone Receptor beta (TRb), THRB (gene 7068) (P10828 whole entry, looked up, the tested form may be a part): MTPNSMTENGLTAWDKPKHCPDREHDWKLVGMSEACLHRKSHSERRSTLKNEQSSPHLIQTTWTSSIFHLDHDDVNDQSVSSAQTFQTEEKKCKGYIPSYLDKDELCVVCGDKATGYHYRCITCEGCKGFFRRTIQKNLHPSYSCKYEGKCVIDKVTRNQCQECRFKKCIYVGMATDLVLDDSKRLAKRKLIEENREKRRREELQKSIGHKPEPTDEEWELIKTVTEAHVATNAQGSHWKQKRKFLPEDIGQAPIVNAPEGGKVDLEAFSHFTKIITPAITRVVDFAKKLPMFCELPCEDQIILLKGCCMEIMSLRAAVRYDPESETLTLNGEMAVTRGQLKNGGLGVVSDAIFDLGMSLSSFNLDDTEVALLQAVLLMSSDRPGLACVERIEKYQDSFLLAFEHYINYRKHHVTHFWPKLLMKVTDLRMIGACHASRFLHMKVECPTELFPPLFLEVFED

With `NCc1cccc(C2CCN(C(=O)c3ccc(C#Cc4ccccc4F)o3)CC2)c1`, the outcome in [1] was inactive.

As to `OC12N=C(c3ccccc3)SC1Cc1cc(Cl)ccc12` (centres undefined), the result in test [1] was inactive.

As to `O=c1c(-c2ccc(O)cc2)coc2cc(O)cc(O)c12`, the compound was classed as inactive in test [2], in test [3], in test [4] and in [5].

`CCOC(=O)O[C@H](C)OC(=O)c1ccc2c(c1)cc(C(=O)NC1CCN(C(C)C)CC1)n2Cc1cc(-c2ccc(Cl)s2)on1`: in [1], the result was inactive.

`C[C@]12CC[C@@H]3c4ccc(O)cc4CC[C@H]3[C@@H]1CCC2=O`: in [4], the call was inactive.

For the compound `CN(C)C(=O)C1(N2CCCCC2)CCN(CC[C@@]2(c3ccc(Cl)c(Cl)c3)CN(C(=O)c3ccccc3)CCO2)CC1`, in [1], the outcome was inactive.

Take `CCN(CC)C(=O)c1cc(S(=O)(=O)Cc2ccccc2)c(N2CCC(c3ccccc3)CC2)cc1N(CC)CCN(C)C`: the outcome in test [1] was inactive.

As to `Cc1cc2c(cc1C(F)(F)F)N(C(=O)Nc1ccc(Oc3cccnc3C)nc1)CC2`, the result in [1] was inactive.

`Cc1c2ccccc2c(C)c2c1ccc1ccccc12`: the compound was classed as inactive in [4] and in test [1].

Consider `O=C1c2ccccc2C(=O)N1CCc1noc(-c2ccc(CN3CCCCCC3)s2)n1`, for which the result in test [1] was inactive.

For `CCCCCCCCOc1ccc(C(=O)c2ccccc2)c(O)c1`, the concentration at half-maximal activity (AC50) in test [6] is 30.9 µM (active); in test [7], 27.4 µM (active).

As to `COc1cc(C(=O)NC2CCN(C)CC2)ccc1Nc1ncc2c(n1)N(C1CCCC1)CC(F)(F)C(=O)N2C`, the result in test [1] was inactive.

Consider `CN(C)c1ccc(C(=C2C=CC(=[N+](C)C)C=C2)c2ccc(N(C)C)cc2)cc1`, for which, in [1], the AC50 is 17.4 µM (active).

For the compound `CC1(C)NC(=O)N(c2ccc([N+](=O)[O-])c(C(F)(F)F)c2)C1=O`, the result in test [2], in test [3], in [4] and in test [5] was inactive. Moreover, the values for the concentration at half-maximal activity (AC50) in test [4] and in test [5] were 66.4 µM (active) and 148 µM (active), respectively.

On to `c1ccc(C[n+]2cccc3ccccc32)cc1`, for which the compound was classed as inactive in [8], in test [6], in test [7] and in [9].

For `Clc1cc(Cl)c2c(c1)N=C1CCCCCN1C2`, the result in test [1] was inactive.

What is called AC50 is the midpoint of the concentration-response curve, whichever way the signal moves.
